The values below come from PubChem BioAssay AID602410 (Johns Hopkins Ion Channel Center, 2012).

Hit rate of the full screen: of about 340,000 compounds, about 2,800 (0.82%) were called active. This is one part of a sample in which actives are shown more often than they occur.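 Rule for the calls: active = B-score under library mean minus 4 SD, starting fluorescence ratio at most library mean plus 5 SD; inactive = the rest.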

Potassium channel subfamily K member 3 (Homo sapiens), sequence (O14649 whole entry, looked up): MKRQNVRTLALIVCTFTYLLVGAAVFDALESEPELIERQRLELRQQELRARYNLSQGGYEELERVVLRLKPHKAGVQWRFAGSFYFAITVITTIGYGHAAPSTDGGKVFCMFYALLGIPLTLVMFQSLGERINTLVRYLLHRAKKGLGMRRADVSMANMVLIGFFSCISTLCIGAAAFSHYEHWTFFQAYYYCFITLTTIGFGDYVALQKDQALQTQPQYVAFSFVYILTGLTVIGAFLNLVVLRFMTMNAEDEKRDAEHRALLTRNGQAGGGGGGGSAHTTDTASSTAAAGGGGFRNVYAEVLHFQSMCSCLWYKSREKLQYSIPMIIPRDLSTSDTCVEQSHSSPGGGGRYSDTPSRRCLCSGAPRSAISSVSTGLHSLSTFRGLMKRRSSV

The test has as its target Potassium channel subfamily K member 3 (Homo sapiens) (UniProt O14649). The experiment in a line: blockers of TASK1 two-pore potassium channel – CHO cells, FluxOR thallium flux, B-score, primary screen (AID 602410).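 For B-score: more negative B-score means stronger inhibition of thallium flux through KCNK3.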 To be noted: CHO-KCNK3 thallium flux, FluxOR fluorescence, at 10 µM; hits give low values.
As for `CCN(CC(=O)NCc1ccc(F)cc1)S(=O)(=O)c1ccc(Cl)s1`, the B-score entry is “inactive”. As to `O=C(CC1NCCNC1=O)Nc1cc(Cl)cc(Cl)c1` (configuration not stated), the B-score entry is “inactive”. For the molecule `CCOc1ccc(C2c3[nH]c4ccccc4c3CCN2Cc2cccn2-c2ncccn2)cc1` (configuration not stated), the B-score was -8.75 (active). In the case of `CC(=O)Nc1ccc(NC(=O)CN2CCCC(C)C2)c(Cl)c1` (configuration not stated) it was “inactive”; in that of `COc1ccc(S(=O)(=O)c2c[nH]c(=S)[nH]c2=O)cc1Cl`, “inactive”. For `O=P(c1cccs1)(c1cccs1)c1cccs1`, the B-score result was “inactive”.

Regarding `CN(CC(=O)Nc1ccc(F)cc1)CC(=O)Nc1ccc(Cl)c(S(=O)(=O)N2CCOCC2)c1`, the B-score result was “inactive”. With `C=CCc1cc(S(=O)(=O)c2ccc(O)c(CC=C)c2)ccc1O`, the B-score is -11 (active). The value for `Cc1ccc(O)c(CNc2nc3ccccc3[nH]2)c1` was “inactive”. In the case of `CCOc1ccc(OCC)c(NC(=O)C(NS(=O)(=O)c2ccc3c(c2)oc(=O)n3C)C(C)C)c1` (configuration not stated) it was “inactive”; in that of `O=C(Oc1ccc(Br)cc1C(=S)N1CCOCC1)c1cccc([N+](=O)[O-])c1`, -11.4 (active); in that of `Cc1ccnc(N2C(=O)c3ccccc3C2Nc2ccc3c(c2)OCCO3)c1` (configuration not stated), “inactive”. For the molecule `S=C(Nc1cccc(Br)c1)N1CCn2cccc2C1c1cccnc1` (configuration not stated), the B-score was -9.52 (active). In the case of `Cn1c(=O)c2sccc2n(Cc2ccc(Br)cc2)c1=O`, the B-score entry was “inactive”. For the molecule `C=CCN(C(=O)c1cc(C)cc(C)c1)C1(C(=O)Nc2ccccc2)CCN(C(C)C)CC1`, the B-score is -9.18 (active). In the case of `CSCc1cc(N2CCOCC2)nc(SCc2ccc(Cl)cc2Cl)n1` it was “inactive”. As to `O=C(NCCCN1CCOCC1)c1cc2c(s1)CCC2`, the B-score entry is “inactive”. On to `Cc1ccc(C(=O)N/N=C\c2cc(Br)c(Br)o2)cn1`, for which the B-score entry is “inactive”. Regarding `CC(Nc1nc(N2CCCC2)nc2ccccc12)c1ccccc1` (configuration not stated), the B-score result is “inactive”. As for `CCOc1ccc(OCCSc2nc3ccccc3n2CC(=O)O)cc1`, the B-score entry was “inactive”.

Regarding `Cc1cccc(N(Cc2ccccc2)C(=O)c2ccccc2F)c1`, the B-score is -9.35 (active). Consider `Nc1nnc(SCC(=O)NCC(=O)Nc2ccc(F)c(F)c2F)s1`, for which the B-score entry is “inactive”. On to `O=C(NCc1ccccc1)C1=C[C@@H](c2ccc(C(F)(F)F)cc2)C[C@@H](OCc2ccc(CO)cc2)O1`, for which the B-score result is “inactive”. The value for `CCOC(=O)c1sc(-c2cccc([N+](=O)[O-])c2)cc1N` was “inactive”; that for `CCCC(c1nnnn1C(C)(C)C)N1CCN(Cc2ccccc2)CC1` (configuration not stated) was “inactive”. On to `Cc1onc(-c2ccccc2)c1C(=O)N=C(N)c1ccc(Cl)cc1`, for which the B-score entry was “inactive”. With `Cc1cccc(C)c1N1CCN(S(=O)(=O)N2CCOCC2)CC1`, the B-score entry is “inactive”. For `COc1ccc(Cl)cc1NC(=O)C(C)N1CCc2ccccc21` (configuration not stated), the B-score is -8.75 (active). With `CCOC(=O)c1cc(=O)c2ccc(OCc3ccccc3)cc2o1`, the B-score result is “inactive”. `Cc1cccc(-c2nc3ccc(C(=O)NCCN4CCN(C)CC4)cc3nc2-c2cccc(C)c2)c1`: the B-score is -9.46 (active). With `COc1ccccc1N1CCN(c2ncnc3sc(C)c(-c4ccccc4)c23)CC1`, the B-score was -14.3 (active).

Regarding `COc1ccc(C(C(=O)NC(C)(C)C)N(C(=O)Cn2nnc3ccccc32)c2ccc(C(C)=O)cc2)cc1O` (configuration not stated), the B-score entry is “inactive”.

Regarding `O=C(NCCN1CCOCC1)Nc1cccc(Cl)c1`, the B-score result is “inactive”.

Take `CC(C)(C)c1nnc(N/N=C/c2ccc(O)cc2)n(N)c1=O`: the B-score entry was “inactive”. With `Cc1cc(C)c(NC(=O)C[N+](C)(C)CC(O)COc2cccc3ccccc23)c(C)c1` (configuration not stated), the B-score result is “inactive”. Turning to `COc1cc(/C=C(\C#N)c2nc3ccccc3[nH]2)ccc1O`, the B-score was -8.85 (active).

For `O=C(c1ccccc1F)N(Cc1ccccc1)Cc1ccccc1`, the B-score entry was “inactive”. `O=C(O)c1ccc(NN=CC2=C(N3CCOCC3)/C(=C/c3ccccc3)CC2)cc1`: the B-score is -9.13 (active). Consider `FC(F)(F)c1cccc(Cc2noc(CN3CCC(N4CCCCC4)CC3)n2)c1`, for which the B-score entry was “inactive”. Turning to `CCCCCc1nnc(NC(=O)c2ccc(=O)n(C)n2)s1`, the B-score entry was “inactive”. `CCN1CCN(CCNC(=O)c2ccc(/C=C3/Sc4ccccc4N(Cc4cccc(C)c4)C3=O)cc2)CC1`: the B-score was -11.5 (active).

Consider `CCn1nnnc1SCC(=O)c1ccc(C)cc1C`, for which the B-score result is “inactive”. In the case of `COc1ccc(CNC(=O)CNC(=O)c2sc3ccccc3c2Cl)cc1OC`, the B-score entry is “inactive”. In the case of `c1ccc(CCn2nnnc2CN2CCN(C3CCCC3)CC2)cc1` it was “inactive”; in that of `CC1CCCCC12NC(=O)N(CC(=O)OCc1c(F)cccc1Cl)C2=O` (configuration not stated), “inactive”. Regarding `COc1ccc(CN2CCN(C(=O)c3cc(C4CC4)nn3-c3ccccc3)CC2)cc1F`, the B-score result is “inactive”. Regarding `CC1CC(C)CN(c2ccc(S(=O)(=O)N3CCOCC3)cc2)C1` (configuration not stated), the B-score result is “inactive”.

For the molecule `CC(=O)NCCC(=O)Nc1cc(S(=O)(=O)N2CCCCC2)ccc1Oc1cccc(C)c1`, the B-score entry was “inactive”. Take `COC(=O)c1ccccc1Sc1c(/C=N/OCc2ccc(Cl)cc2)c(C(F)(F)F)nn1C`: the B-score result was “inactive”. In the case of `CSc1nccc(NC(=O)c2ccc(C(C)(C)C)cc2)n1` it was -10.4 (active); in that of `CN(C)CCN(C(=O)C1CCCCC1)c1nc2cc3c(cc2s1)OCO3`, “inactive”; in that of `CC1(C)CC(=O)C/C(=N\NC(=O)c2cccs2)C1`, “inactive”. Regarding `CCC(C)C(=O)Nc1ccccc1N1CCN(c2ccc(F)cc2)CC1` (configuration not stated), the B-score entry is “inactive”. Turning to `O=C(N/N=C/c1ccoc1)c1ccc(Cl)cc1Cl`, the B-score entry was “inactive”. In the case of `CN1CCN(C(=O)/C(=C\c2cccs2)NC(=O)c2cccs2)CC1`, the B-score result is “inactive”. Turning to `Cc1cccc(C(=O)NC(=S)N2CCN(c3ccc([N+](=O)[O-])cc3)CC2)c1`, the B-score result was “inactive”. As to `CCOC(=O)N1CCN(Cc2nc(Cc3cccc(C(F)(F)F)c3)no2)CC1`, the B-score result was “inactive”. On to `CCNC(=O)CC1C(=O)N(c2ccc(OC)cc2)C(=S)N1CCc1ccncc1` (configuration not stated), for which the B-score result is “inactive”. For `CCOc1ccc(CN(Cc2ccco2)S(=O)(=O)c2ccc(-n3cnnn3)c(OC)c2)cc1`, the B-score result is “inactive”. Consider `O=S(=O)(Nc1ccc(O)c2ccccc12)c1ccc(OC(F)(F)F)cc1`, for which the B-score result was “inactive”. Turning to `O=C(COC(=O)Cn1[nH]c(=O)c2ccccc2c1=O)Nc1ncc(Cl)cc1Cl`, the B-score entry is “inactive”. `COc1ccc(S(=O)(=O)NCCCCOc2ccc(Cl)cc2)cc1`: the B-score is -9.65 (active). In the case of `CCOC(=O)Cc1csc(NC(=O)CSc2nnc(-c3cccnc3)n2Cc2ccco2)n1`, the B-score result was “inactive”. As for `CCOc1ccc(N(C)Cc2cc(=O)oc3ccc(OC)cc23)cc1`, the B-score result was “inactive”. For `FC(F)(F)c1cccc(-c2cc3ccccc3nc2N2CCCC2)c1`, the B-score is -9.37 (active). The value for `CCOC(=O)c1c(N)sc2c1CCCC2=O` was “inactive”; that for `CCCCNC(=O)C1(O)c2ccccc2NC(=O)N1c1ccc(Cl)cc1` (configuration not stated) was “inactive”.
